Among the data in the supplement of paper PMC9950053 are habituation values, retold here.

Counter-ions that a name gives are not always drawn.

This test concerns Danio rerio larvae (5 dpf). Description: habituation (activity change first vs second 5 min of 1-s interval sound, period 17) minus DMSO control (percentage points); higher = larger habituation measure than DMSO larvae. The note with it: 10 µM; exposure time: 3 h pre-incubation + 3 h imaging. On the procedure:
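Wild-type 5 dpf zebrafish larvae (n=48 per drug, 96-well plates, 28.5 °C) were exposed to Tocris FDA-approved library compounds at 10 µM (0.1% DMSO) for 3 h before and 3 h during imaging. Images were taken every 6 s during visual (moving coloured lines) and acoustic stimuli, and larvae were tracked with the DeepLabCut-based Z-LaP Tracker. Each behavioural measure is the treated-group mean minus the DMSO vehicle control mean (n=844), in percentage points. This mapping covers compounds with 4-character plate codes.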
For `CN(C)CCC[C@@]1(c2ccc(F)cc2)OCc2cc(C#N)ccc21` [Escitalopram oxalate], the habituation is -6.32.
In the case of `CN1CCN(CCCN2c3ccccc3Sc3ccc(Cl)cc32)CC1` [Prochlorperazine dimaleate], the habituation was -8.1.
Turning to `C=CC(=O)N1CCC[C@@H](n2nc(-c3ccc(Oc4ccccc4)cc3)c3c(N)ncnc32)C1` [Ibrutinib], the habituation is -7.32.
As for `Nc1nc2[nH]cc(CCc3ccc(C(=O)N[C@@H](CCC(=O)O)C(=O)O)cc3)c2c(=O)[nH]1` [Pemetrexed], the habituation was -1.84.
Regarding `COC(=O)C1=C(C)NC(C)=C(C(=O)OC(C)C)C1c1cccc2nonc12` (stereo not given) [Isradipine], the habituation is -15.1.
The value for `CC(CCc1ccc(O)cc1)NCCc1ccc(O)c(O)c1` (stereo not given) [Dobutamine hydrochloride] was 3.31; that for `CCCCc1nc(Cl)c(CO)n1Cc1ccc(-c2ccccc2-c2nnn[nH]2)cc1` [Losartan potassium] was 1.01; that for `Clc1ccc(COC(Cn2ccnc2)c2ccc(Cl)cc2Cl)c(Cl)c1` (stereo not given) [Miconazole nitrate] was -11.4.
As for `Nc1ncn([C@H]2C[C@H](O)[C@@H](CO)O2)c(=O)n1` [Decitabine], the habituation was found to be 7.42.
As for `CC(C)C(=O)OCC(=O)[C@@]12O[C@H](C3CCCCC3)O[C@@H]1C[C@H]1[C@@H]3CCC4=CC(=O)C=C[C@]4(C)[C@H]3[C@@H](O)C[C@@]12C` [Ciclesonide], the habituation was determined as 0.71.
Turning to `Nc1nc(F)nc2c1ncn2[C@@H]1O[C@H](CO)[C@@H](O)[C@@H]1O` [Fludarabine], the habituation is -0.666.
In the case of `OCCN(CCO)c1nc(N2CCCCC2)c2nc(N(CCO)CCO)nc(N3CCCCC3)c2n1` [Dipyridamole], the habituation came out at 5.96.
Consider `CC(C)c1nc(CN(C)C(=O)N[C@H](C(=O)N[C@@H](Cc2ccccc2)C[C@H](O)[C@H](Cc2ccccc2)NC(=O)OCc2cncs2)C(C)C)cs1` [Ritonavir], for which the habituation is -0.524.
The same measure for `CC(C)N(CCCCOCC(=O)NS(C)(=O)=O)c1cnc(-c2ccccc2)c(-c2ccccc2)n1` [Selexipag]: -0.762; for `O=C1CCc2cc(OCCCCc3nnnn3C3CCCCC3)ccc2N1` [Cilostazol]: 0.0793; for `CN1CC2c3ccccc3Oc3ccc(Cl)cc3C2C1` (stereo not given) [Asenapine maleate]: -12.6.
In the case of `C#C[C@]1(O)CC[C@H]2[C@@H]3CCC4=CC(=O)CC[C@@H]4[C@H]3CC[C@@]21CC` [Levonorgestrel], the habituation is -7.5.
As to `Cc1cn([C@H]2C=C[C@@H](CO)O2)c(=O)[nH]c1=O` [Stavudine], the habituation was -0.444.
Turning to `Cc1nc(Nc2ncc(C(=O)Nc3c(C)cccc3Cl)s2)cc(N2CCN(CCO)CC2)n1` [Dasatinib], the habituation is -0.804.
As to `COc1ccc(Cl)cc1C(=O)NCCc1ccc(S(=O)(=O)NC(=O)NC2CCCCC2)cc1` [Glibenclamide], the habituation was determined as 0.59.
For `CCC(C)(C)C(=O)O[C@H]1C[C@@H](C)C=C2C=C[C@H](C)[C@H](CC[C@@H]3C[C@@H](O)CC(=O)O3)[C@H]21` [Simvastatin], the habituation is -1.02.
In the case of `CN1CCN2c3ncccc3Cc3ccccc3C2C1` (stereo not given) [Mirtazapine], the habituation was -1.26.
For `CCN(CC)CCNC(=O)c1c(C)[nH]c(/C=C2\C(=O)Nc3ccc(F)cc32)c1C` [Sunitinib malate], the habituation stood at 5.06.
`CN(C)CCc1c[nH]c2ccc(Cn3cncn3)cc12` [Rizatriptan benzoate]: the habituation was -1.58.
The value for `NC(=O)c1ncn([C@@H]2O[C@H](CO)[C@@H](O)[C@H]2O)n1` [Ribavirin] was 0.859; that for `Nc1cccc2c1CN(C1CCC(=O)NC1=O)C2=O` (stereo not given) [Lenalidomide] was -0.218.
The same measure for `N[C@@H]1[C@H]2CN(c3nc4c(cc3F)c(=O)c(C(=O)O)cn4-c3ccc(F)cc3F)C[C@@H]12` [Trovafloxacin mesylate]: -4.07; for `COc1ccc(-c2ccc3cc(C(=O)O)ccc3c2)cc1C12CC3CC(CC(C3)C1)C2` [Adapalene]: 1.1; for `CC(C)Nc1cccnc1N1CCN(C(=O)c2cc3cc(NS(C)(=O)=O)ccc3[nH]2)CC1` [Delavirdine mesylate]: -5.18.
`Cc1ccc(N(CC2=NCCN2)c2cccc(O)c2)cc1` [Phentolamine Mesylate]: the habituation was 8.8.
`C[C@]12CC[C@@H]3c4ccc(O)cc4C[C@@H](CCCCCCCCC[S+]([O-])CCCC(F)(F)C(F)(F)F)[C@H]3[C@@H]1CC[C@@H]2O` (stereo not given in full): the habituation was -2.02.
`O=C(c1ccc(OCCN2CCCCC2)cc1)c1c(-c2ccc(O)cc2)sc2cc(O)ccc12` [Raloxifene hydrochloride]: the habituation is -3.07.
The same measure for `CN1CC(=O)N2[C@H](c3ccc4c(c3)OCO4)c3[nH]c4ccccc4c3C[C@@H]2C1=O` [Tadalafil]: -0.158; for `COc1cccc2c1C(=O)c1c(O)c3c(c(O)c1C2=O)C[C@@](O)(C(=O)CO)C[C@@H]3O[C@H]1C[C@H](N)[C@H](O)[C@H](C)O1` [Doxorubicin hydrochloride]: 0.248.
The same measure for `Cc1ccccc1C(=O)Nc1ccc(C(=O)N2CCCC(O)c3cc(Cl)ccc32)c(C)c1` (stereo not given) [Tolvaptan]: 2.26.
Turning to `CCc1c2c(nc3ccc(OC(=O)N4CCC(N5CCCCC5)CC4)cc13)-c1cc3c(c(=O)n1C2)COC(=O)[C@]3(O)CC`, the habituation stood at 9.09.
Turning to `CCOC(=O)[C@H](CCc1ccccc1)N[C@H]1CCc2ccccc2N(CC(=O)O)C1=O` [Benazepril hydrochloride], the habituation was found to be 1.78.
Consider `Nc1nc(Cl)nc2c1ncn2[C@@H]1O[C@H](CO)[C@@H](O)[C@@H]1F` [Clofarabine], for which the habituation is -1.06.
Take `CC(C)(C)NC(=O)[C@@H]1C[C@@H]2CCCC[C@@H]2CN1C[C@@H](O)[C@H](Cc1ccccc1)NC(=O)[C@H](CC(N)=O)NC(=O)c1ccc2ccccc2n1` [Saquinavir mesylate]: the habituation was -0.527.
The value for `CC(C)n1c(/C=C/C(O)CC(O)CC(=O)O)c(-c2ccc(F)cc2)c2ccccc21` (stereo not given) [Fluvastatin sodium] was 2.02.
